Results: paper PMC7822874, “Chemoprotective antimalarials identified through quantitative high-throughput screening of Plasmodium blood and liver stage parasites” (Scientific Reports, 2021)
Where two headings read alike, the source gives them in different places.

System: P. berghei-ANKA-GFP-LucCON liver stage parasites in HepG2-A16-CD81EGFP cells
Settings: 48 h

| Compound | % viability (1 µM) | % viability (3 µM) |
| --- | --- | --- |
| COc1ccc(OCCn2cc(C(=O)c3ccco3)c3ccccc32)cc1 [NCGC00101886] | 1.363 | 1.13 |
| COc1cccc(OCCn2cc(C(=O)c3ccco3)c3ccccc32)c1 [MLS000050800] | – | 1.234 |
